# “And” between values parts separate entries of the source, which are not always exact repeats. Identical values can stand only once. Results filed as inconclusive are left out. A call without a number means that no potency is given here. Some compounds were tested as several samples or in several runs, with calls that do not always agree. The source made the active and inactive calls. Calls follow the shape of the dose curve; as a rule, active = well fitted curve in the direction sought with a large enough effect; inconclusive = small, poorly fitted or top-dose-only effect, or another doubt; inactive = no such curve, though single readings can be large; an effect the other way counts as inactive or inconclusive. Numbered stars: 1 amine (or outer) side, 2 acyl side, 3 side chain; on linkers, the order of the positions; unused ones are H or OH. Bridge positions count the residues as written; N and C are the ends. Square brackets hold non-standard residues; d marks the D form. Peptide text beside a SMILES is read from it. I, II: the chains in the order shown. Actinocin(9to1) = Cc1c2oc3c(C)ccc(C(=O)[*:1])c3nc-2c(C(=O)[*:2])c(N)c1=O; NMeV = CN[C@H](C(=O)O)C(C)C; Sar = CNCC(=O)O
# What was measured:
# [1] = Primary qHTS for inhibitors of nuclear receptor binding SET domain protein 2 (NSD2) in an isogenic RCH-ACV NSD2 p.E1099K mutant (9B) (AID 1645876)
# [2] = Primary qHTS for inhibitors of nuclear receptor binding SET domain protein 2 (NSD2) in an RCH-ACV wild type WT cells (2C) (AID 1645877)
# Also: nearly all actives have a fitted effect of over 70% in size.
# Potency is read from the fitted curve at half-maximal effect.
smiles,measurement,setting,value
CCCCCCC[N+](CC)(CC)CCCCc1ccc(Cl)cc1,Potency,[1],1.88 µM (active)
same,Potency,[2],1.88 µM (active)
COc1cc2c(cc1OC)[C@@H]1CC(=O)[C@@H](CC(C)C)CN1CC2,Potency,[1],inactive
same,Potency,[2],inactive
C#C[C@]1(O)CC[C@H]2[C@@H]3CCc4cc(OC5CCCC5)ccc4[C@H]3CC[C@@]21C,Potency,[1],inactive
CC(O)C(=O)O (configuration not stated),Potency,[1],inactive
same,Potency,[2],inactive
CCN(CC)C(=O)N1CCN(C)CC1,Potency,[1],inactive
CC(C)(C)NC(=O)[C@@H]1CN(Cc2cccnc2)CCN1C[C@@H](O)C[C@@H](Cc1ccccc1)C(=O)N[C@H]1c2ccccc2C[C@H]1O,Potency,[1],inactive
same,Potency,[2],inactive
OCc1ccccc1O,Potency,[1],inactive
same,Potency,[2],inactive
NCCc1ccn[nH]1,Potency,[1],inactive
same,Potency,[2],inactive
Cc1onc(-c2c(Cl)cccc2Cl)c1C(=O)N[C@@H]1C(=O)N2[C@@H]1SC(C)(C)[C@@H]2C(=O)O,Potency,[1],inactive
same,Potency,[2],inactive
CC(=O)O[C@]1(C(C)=O)CC[C@H]2[C@@H]3C[C@H](C)C4=CC(=O)CC[C@]4(C)[C@H]3CC[C@@]21C,Potency,[1],25.8 µM (active)
CC1=C(C(=O)O)N2C(=O)[C@@H](NC(=O)[C@H](N)c3ccc(O)cc3)[C@H]2SC1,Potency,[1],inactive
same,Potency,[2],inactive
C=C1C(=C/C=C2\CCC[C@]3(C)[C@@H]([C@H](C)/C=C/[C@@H](O)C4CC4)CC[C@@H]23)C[C@@H](O)C[C@@H]1O,Potency,[1],15 µM (active)
same,Potency,[2],16.8 µM (active)
CCn1cc(C(=O)O)c(=O)c2cnc(N3CCCC3)nc21,"activity change, negative = viability loss",[1],4% [at 9.23 µM] (inactive)
same,"activity change, negative = cell killing",[2],-0.361% [at 9.23 µM] (inactive)
CCCCc1nc(Cl)c(CO)n1Cc1ccc(-c2ccccc2-c2nn[nH]n2)cc1,Potency,[1],inactive
same,Potency,[2],inactive
Oc1ccc(O)cc1,Potency,[1],11.9 µM (active)
same,Potency,[2],15 µM (active)
Cc1ccc(O)c2ncccc12,Potency,[1],10.6 µM (active)
O=S1(=O)c2cccc3cccc(c23)N1CCCN1CCN(c2ccc(F)cc2)CC1,Potency,[1],inactive
same,Potency,[2],inactive
CN1C(CCl)Nc2cc(Cl)c(S(N)(=O)=O)cc2S1(=O)=O (configuration not stated),Potency,[1],inactive
same,Potency,[2],inactive
NCCCC[C@H](N[C@@H](CCc1ccccc1)C(=O)O)C(=O)N1CCC[C@H]1C(=O)O,Potency,[1],inactive
same,Potency,[2],inactive
COCc1c(C(C)C)nc(C(C)C)c(/C=C/[C@@H](O)C[C@@H](O)CC(=O)O)c1-c1ccc(F)cc1,Potency,[1],0.335 µM (active)
same,Potency,[2],0.211 µM (active)
Cc1cc2c(cc1CC(=O)c1sccc1S(=O)(=O)Nc1onc(C)c1Cl)OCO2,Potency,[1],inactive
same,Potency,[2],inactive
CN(C)CC/C=C1/c2ccccc2COc2ccc(CC(=O)O)cc21,Potency,[1],inactive
same,Potency,[2],inactive
NC(=O)CC[C@@H]1NC(=O)[C@H](Cc2ccccc2)NC(=O)[C@H](Cc2ccc(O)cc2)NC(=O)CCSSC[C@@H](C(=O)N2CCC[C@H]2C(=O)N[C@@H](CCCN=C(N)N)C(=O)NCC(N)=O)NC(=O)[C@H](CC(N)=O)NC1=O,Potency,[1],inactive
same,Potency,[2],inactive
CCC(C(=O)OCCN(CC)CC)c1ccccc1 (configuration not stated),Potency,[1],inactive
same,Potency,[2],inactive
C[C@]12CC[C@@H]3c4ccc(O)cc4CC[C@H]3[C@@H]1CC[C@@H]2O,Potency,[1],16.6 µM (active)
same,Potency,[2],7.42 µM (active)
CC[C@@H](CO)NCCN[C@@H](CC)CO,Potency,[1],inactive
same,Potency,[2],inactive
c1ccc(CNCCNCc2ccccc2)cc1,Potency,[1],inactive
same,Potency,[2],inactive
CC1(C)O[C@@H]2[C@@H](CO[C@@]3(COS(N)(=O)=O)OC(C)(C)O[C@@H]23)O1,Potency,[1],inactive
same,Potency,[2],inactive
Nc1ccc(C(=O)O)cc1,Potency,[1],inactive
same,Potency,[2],inactive
C[C@H](O)C(=O)Nc1c(I)c(C(=O)NC(CO)CO)c(I)c(C(=O)NC(CO)CO)c1I,Potency,[1],inactive
same,Potency,[2],inactive
O=C(N/N=C/c1ccccc1O)c1ccncc1,Potency,[1],6.68 µM (active)
same,Potency,[2],23.7 µM (active)
C=C(CC)C(=O)c1ccc(OCC(=O)O)c(Cl)c1Cl,Potency,[1],21.1 µM (active)
CC(CCc1ccccc1)NCC(O)c1ccc(O)c(C(N)=O)c1 (configuration not stated),Potency,[1],inactive
same,Potency,[2],inactive
CN(C)CCCOc1nn(Cc2ccccc2)c2ccccc12,Potency,[1],9.44 µM (active) and 25.8 µM (active)
same,Potency,[2],10.6 µM (active) and 14.5 µM (active)
CC(C)(C)CC(C)(C)c1ccc(O)c(Cc2ccc(Cl)cc2Cl)c1,Potency,[1],inactive
C[C@]12CC[C@@H]3c4ccc(O)cc4CC[C@H]3[C@@H]1C[C@@H](O)[C@@H]2O,Potency,[1],inactive
O=C(CCN1CCC(c2ccccc2)C1)c1ccc2c(c1)OCCO2 (configuration not stated),Potency,[1],2.37 µM (active)
same,Potency,[2],2.99 µM (active)
CNCCC=C1c2ccccc2CCc2ccccc21,Potency,[1],23.1 µM (active)
same,Potency,[2],20.6 µM (active)
COc1ccc(OC)c(C(O)CNC(=O)CN)c1 (configuration not stated),Potency,[1],inactive
same,Potency,[2],inactive
CCCCCCCCCCCCCCNCCO,Potency,[1],7.5 µM (active)
same,Potency,[2],7.5 µM (active)
CN(C(=O)CN(CCO)CC(=O)N(C)C(C)(C)Cc1ccccc1)C(C)(C)Cc1ccccc1,Potency,[1],5.31 µM (active)
same,Potency,[2],5.31 µM (active)
Cc1c(F)c(N2CCNC(C)C2)cc2c1c(=O)c(C(=O)O)cn2C1CC1 (configuration not stated),Potency,[1],inactive
same,Potency,[2],inactive
CCN1CCCC1=O,Potency,[1],inactive
same,Potency,[2],inactive
CC(=O)Oc1ccc(C(=C2CCCCC2)c2ccc(OC(C)=O)cc2)cc1,Potency,[1],inactive
same,Potency,[2],inactive
CN(C)/N=N/c1nc[nH]c1C(N)=O,Potency,[1],inactive
same,Potency,[2],inactive
C=CCc1ccc(O)c(OC)c1,Potency,[1],inactive
same,Potency,[2],inactive
NC(CO)(CO)CO,Potency,[1],inactive
same,Potency,[2],inactive
O=c1[nH]c(=O)n([C@H]2CCCO2)cc1F,Potency,[1],inactive
same,Potency,[2],inactive
COc1cc(NS(C)(=O)=O)ccc1Nc1c2ccccc2nc2ccccc12,Potency,[1],0.417 µM (active)
same,Potency,[2],0.332 µM (active)
CC/C(=C(/CC)c1ccc(O)cc1)c1ccc(O)cc1,Potency,[1],inactive
same,Potency,[2],10.6 µM (active) and inactive
Cc1ccc(C(=O)C(C)CN2CCCCC2)cc1 (configuration not stated),Potency,[1],inactive
same,Potency,[2],21.1 µM (active)
COC(=O)[C@@H]1CC2=CC(=O)CC[C@]2(C)[C@@]23O[C@@H]2C[C@@]2(C)[C@@H](CC[C@@]24CCC(=O)O4)[C@H]13,Potency,[1],inactive
same,Potency,[2],inactive
CCCCCCCCCCCCCCCCOP(=O)([O-])OCC[N+](C)(C)C,Potency,[1],10.6 µM (active)
same,Potency,[2],11.9 µM (active)
Oc1c(I)cc(I)c2cccnc12,Potency,[1],2.99 µM (active)
same,Potency,[2],2.11 µM (active)
CC(=O)CC(c1ccc([N+](=O)[O-])cc1)c1c(O)c2ccccc2oc1=O (configuration not stated),Potency,[1],inactive
same,Potency,[2],inactive
CCN(CC)CCNC(=O)COc1ccc(Cl)cc1,Potency,[1],inactive
same,Potency,[2],inactive
COC(=O)CCc1ccc(OCC(O)CNC(C)C)cc1 (configuration not stated),Potency,[1],inactive
same,Potency,[2],inactive
Cc1c(C(C)C)c(=O)n(-c2ccccc2)n1C,Potency,[1],inactive
same,Potency,[2],inactive
COc1ccc(CCN2CCC(Nc3nc4ccccc4n3Cc3ccc(F)cc3)CC2)cc1,Potency,[1],7.5 µM (active)
same,Potency,[2],5.31 µM (active)
Oc1cc(O)c2c(c1)O[C@H](c1ccc(O)c(O)c1)[C@H](O)C2,Potency,[1],inactive
same,Potency,[2],inactive
NC(=O)c1cc[n+](CC2=C(C(=O)[O-])N3C(=O)[C@@H](NC(=O)Cc4cccs4)[C@H]3SC2)cc1,Potency,[1],inactive
same,Potency,[2],inactive
"Cc1c2oc3c(C)ccc(C(=O)N[C@@H]4C(=O)N[C@H](C(C)C)C(=O)N5CCC[C@H]5C(=O)N(C)CC(=O)N(C)[C@@H](C(C)C)C(=O)O[C@@H]4C)c3nc-2c(C(=O)N[C@@H]2C(=O)N[C@H](C(C)C)C(=O)N3CCC[C@H]3C(=O)N(C)CC(=O)N(C)[C@@H](C(C)C)C(=O)O[C@@H]2C)c(N)c1=O (I: T[dV]P[Sar][NMeV] / II: T[dV]P[Sar][NMeV]; ester I:1-I:C, II:1-II:C; linker I:N-II:N via Actinocin(9to1))",Potency,[1],inactive
same,Potency,[2],inactive
N[C@@H](CCC(=O)N[C@@H](CS)C(=O)NCC(=O)O)C(=O)O,Potency,[1],inactive
same,Potency,[2],inactive
CN1CCN(C(c2ccccc2)c2ccccc2)CC1,Potency,[1],inactive
same,Potency,[2],inactive
O=C(O)CNC(=O)c1ccccc1,Potency,[1],inactive
same,Potency,[2],inactive
CN(C)C(=S)SC(=S)N(C)C,Potency,[1],2.11 µM (active)
same,Potency,[2],2.99 µM (active)
Nc1nc2ncc(CNc3ccc(C(=O)N[C@@H](CCC(=O)O)C(=O)O)cc3)nc2c(=O)[nH]1,Potency,[1],inactive
same,Potency,[2],inactive
O=C1c2ccccc2C(=O)C1c1ccccc1,Potency,[1],inactive
same,Potency,[2],inactive
Cc1ccccc1C(=O)Nc1ccc(C(=O)N2CCCC(N(C)C)c3ccccc32)cc1 (configuration not stated),Potency,[1],5.78 µM (active)
same,Potency,[2],inactive and 5.15 µM (active)
CC(C)=CCC1C(=O)N(c2ccccc2)N(c2ccccc2)C1=O,Potency,[1],16.8 µM (active)
same,Potency,[2],15 µM (active)
O=c1ccc2ccccc2o1,Potency,[1],inactive
same,Potency,[2],inactive
CCCCCC=CCC=CCCCCCCCC(=O)OCC,Potency,[1],23.7 µM (active)
same,Potency,[2],18.8 µM (active)
CCN1CCC[C@H]1CNC(=O)c1c(OC)ccc(Br)c1OC,Potency,[1],inactive
same,Potency,[2],inactive
CCCCC1=NC2(CCCC2)C(=O)N1Cc1ccc(-c2ccccc2-c2nn[nH]n2)cc1,Potency,[1],inactive
same,Potency,[2],inactive
CCCCCCCCCCCCCCCC[N+](C)(C)CC,Potency,[1],0.335 µM (active)
same,Potency,[2],0.299 µM (active)
CC(C)(Oc1ccc(Cl)cc1)C(=O)O,Potency,[1],inactive
same,Potency,[2],inactive
CC(C)n1nc(-c2cc3cc(O)ccc3[nH]2)c2c(N)ncnc21,Potency,[1],29.9 nM (active) and 3.32 µM (active)
same,Potency,[2],47.3 nM (active) and 3.32 µM (active)
COc1cc(OC)cc(OC)c1,Potency,[1],inactive
same,Potency,[2],inactive
NCCC(O)(P(=O)(O)O)P(=O)(O)O,Potency,[1],inactive
same,Potency,[2],inactive
CCN(CC)CCOc1ccc(C(O)(Cc2ccc(Cl)cc2)c2ccc(C)cc2)cc1 (configuration not stated),Potency,[1],5.31 µM (active)
same,Potency,[2],2.66 µM (active)
O=C(OCC(O)CO)c1ccccc1Nc1ccnc2cc(Cl)ccc12 (configuration not stated),Potency,[1],16.8 µM (active)
same,Potency,[2],23.7 µM (active)
COc1cc(C=C2CCC/C(=C\c3ccc(O)c(OC)c3)C2=O)ccc1O,Potency,[1],0.237 µM (active)
same,Potency,[2],0.188 µM (active)

# From PubChem BioAssay (NCATS)
